# Records with an inconclusive call do not appear. Entries that show only a call come without a potency. Active and inactive are the calls of the source. The call rests on the fitted dose curve; in most records, active means well fitted cell-killing curve with a large enough effect; inconclusive means small, poorly fitted or top-dose-only effect, or effect the other way; inactive means no such curve, though single readings can be large or run the other way.
# Key:
# [1] = Quantitative High-Throughput drug screen in 47 multiple myeloma cell lines against the NCATS MIPE library collection: RPMI8226_ATCC cell viability assay (AID 1919871); further: nearly all actives have a fitted effect of over 30% in size
# Outline: (§1)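 Readout: median RLU from CellTiter-Glo after 5 min at room temperature. Preceding step was 48 h drug treatment of 500 cells/well at 37 °C, 5% CO2, with DMSO-only and media-only control wells.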
# [2] = Quantitative High-Throughput drug screen in 47 multiple myeloma cell lines against the NCATS MIPE library collection: OPM2_DSMZ cell viability assay (AID 1919872); further: nearly all actives have a fitted effect of over 30% in size
# Outline: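 Viability readout: CellTiter-Glo luminescence following 5 min room-temperature incubation with reagent. Prior exposure: 48 h, 37C, humidified 5% CO2, 500 cells per well.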
# [3] = Quantitative High-Throughput drug screen in 47 multiple myeloma cell lines against the NCATS MIPE library collection: KMS11_JCRBsus cell viability assay (AID 1919873); further: nearly all actives have a fitted effect of over 50% in size
# Outline: as §1
# [4] = Quantitative High-Throughput drug screen in 47 multiple myeloma cell lines against the NCATS MIPE library collection: PCM6_Riken cell viability assay (AID 1919870); further: nearly all actives have a fitted effect of over 30% in size
# Outline: as §1
# [5] = Quantitative High-Throughput drug screen in 47 multiple myeloma cell lines against the NCATS MIPE library collection: KMS28BM_JCRB cell viability assay (AID 1919874); further: nearly all actives have a fitted effect of over 35% in size
# Outline: as §1
# [6] = Quantitative High-Throughput drug screen in 47 multiple myeloma cell lines against the NCATS MIPE library collection: PE2_PLB cell viability assay (AID 1919869); further: nearly all actives have a fitted effect of over 35% in size
# Outline: as §1
# Potency means the concentration at half of the fitted maximal effect.
SMILES,Potency [1],Potency [2],Potency [3],Potency [4],Potency [5],Potency [6]
COc1ccc(-c2ccc3cc(C(=O)O)ccc3c2)cc1C12CC3CC(CC(C3)C1)C2,0.833 µM (active),inactive,inactive,,,
COc1ccc2c(c1)c(CC(=O)OCC(=O)O)c(C)n2C(=O)c1ccc(Cl)cc1,inactive,inactive,inactive,inactive,inactive,
O=c1oc2c(O)c(O)cc3c(=O)oc4c(O)c(O)cc1c4c23,,inactive,inactive,inactive,,inactive
OCc1ccc(-c2nn(Cc3ccccc3)c3ccccc23)o1,4.18 µM (active),inactive,inactive,inactive,inactive,inactive
Cn1c(=O)c2c(ncn2CC(O)CO)n(C)c1=O (centres undefined),inactive,inactive,inactive,inactive,inactive,inactive
COCCCOc1cc(C[C@@H](C[C@H](N)[C@@H](O)C[C@H](C(=O)NCC(C)(C)C(N)=O)C(C)C)C(C)C)ccc1OC,inactive,inactive,inactive,,inactive,inactive
O=C(O)C1CCCN(CCC=C(c2ccccc2)c2ccccc2)C1 (centres undefined),inactive,inactive,inactive,inactive,inactive,inactive
CC(C)C1CCC(C(=O)N[C@H](Cc2ccccc2)C(=O)O)CC1 (some centres undefined),23.5 µM (active),0.0093 µM (active),16.6 µM (active),inactive,inactive,inactive
CC(C)(C#N)c1cc(Cn2cncn2)cc(C(C)(C)C#N)c1,inactive,inactive,inactive,inactive,inactive,inactive
Cc1noc(NS(=O)(=O)c2ccc(N)cc2)c1C,inactive,inactive,inactive,inactive,inactive,inactive
COc1cc(NS(=O)(=O)c2ccc(N)cc2)nc(OC)n1,inactive,inactive,inactive,inactive,inactive,inactive
COc1c(N2CCNC(C)C2)c(F)cc2c(=O)c(C(=O)O)cn(C3CC3)c12 (centres undefined),inactive,inactive,inactive,inactive,inactive,
CC[C@H](C)C(=O)O[C@H]1C[C@@H](C)C=C2C=C[C@H](C)[C@H](CC[C@@H]3C[C@@H](O)CC(=O)O3)[C@H]21,,,20.9 µM (active),inactive,23.5 µM (active),
CN1CCN(c2c(F)cc3c(=O)c(C(=O)O)cn(CCF)c3c2F)CC1,,inactive,,inactive,inactive,inactive
Clc1ccccc1CN1CCc2sccc2C1,inactive,,,,,
CC(C)OC(=O)OCOP(=O)(CO[C@H](C)Cn1cnc2c(N)ncnc21)OCOC(=O)OC(C)C,,inactive,inactive,16.6 µM (active),14.8 µM (active),
N[C@@H](Cc1ccc(O)c(O)c1)C(=O)O,inactive,,,,inactive,
CCN(CC)CCn1c(=O)c(Cc2ccc(OC)cc2)nc2ccccc21,inactive,inactive,inactive,inactive,inactive,inactive
CCOC(=O)c1ccc(C#Cc2ccc3c(c2)C(C)(C)CCS3)nc1,inactive,inactive,,,inactive,inactive
CNC1CCCN(c2c(F)cc3c(=O)c(C(=O)O)cn(C4CC4)c3c2OC)C1 (centres undefined),inactive,,9.35 µM (active),inactive,,inactive
CO[C@@H]1[C@@H](OC(N)=O)[C@@H](O)[C@H](Oc2ccc3c(O)c(NC(=O)c4ccc(O)c(CC=C(C)C)c4)c(=O)oc3c2C)OC1(C)C,,,,,9.35 µM (active),6.62 µM (active)
O=C(O)CSCC(=O)NC1CCSC1=O (centres undefined),inactive,,inactive,inactive,inactive,inactive
NCCCC(O)(P(=O)(O)O)P(=O)(O)O,inactive,inactive,,9.35 µM (active),14.8 µM (active),inactive
CC(=O)[C@H]1CC[C@H]2[C@@H]3CC=C4C[C@@H](O)CC[C@]4(C)[C@H]3CC[C@]12C,,inactive,inactive,inactive,inactive,inactive
CCc1cc(C(N)=S)ccn1,inactive,inactive,inactive,inactive,inactive,
C#CCN[C@@H]1CCc2ccccc21,9.35 µM (active),inactive,inactive,,inactive,inactive
